A selection: hits, their analogues and other compounds. The true share with any hit is near 4.2%.
DAX1 StAR inh: inhibitors of DAX1 repression of SF-1 activated StAR promoter. HEK293T StAR-luciferase reporter, SF-1/DAX-1 repression relief. inhibition, % at 6.8 µM. hit rate 1.1% among 370,000;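 active means inhibition above the mean over all tested compounds plus 3 SD, cut at about 3.6% in these data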;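 further: 0% = DAX-1 cells with DMSO and 100% = cells lacking DAX-1 with DMSO; higher inhibition means more luminescence from relief of DAX-1 repression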
esBAF inh: inhibitors of esBAF chromatin remodeling in mouse ES cells. Bmi1-luciferase knock-in reporter, 24 h; 100% = twice the neutral-well signal. reporter increase, % at 12.5 µM. hit rate 2% among 350,000. AID 602393; in the data active means activation above about 40%;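 further: 0% = median of the plate's neutral control wells and 100% = double that signal; a rise in the Bmi1 reporter signal indicates esBAF inhibition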
ssDAF-12 act: activators of S. stercoralis DAF-12 nuclear receptor; HEK293 ssDAF-12/GRIP1 lit1-tk-luc reporter, luminescence; % of 3 µM dafachronic acid response; activation, % at 6.8 µM; hit rate 1% among 370,000; AID 652126;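 active means activation above the mean over all tested compounds plus 3 SD, cut at about 0.9% in these data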;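 further: 0% = DMSO-only wells and 100% = 3 µM delta7-dafachronic acid wells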
hcDAF12 agonist: activates DAF-12 receptor from parasite H. contortus. hit rate 1.4% among 370,000. HEK293 hcDAF-12 lit1-tk-luc reporter, luminescence; 0% DMSO, 100% Δ7-dafachronic acid. activation, % at 6.8 µM;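 active means activation above the mean of all tested compounds plus 3 SD, cut at about 5.5% in these data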;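 further: 100% = response to 3 µM Δ7-dafachronic acid high control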
hgDAF12 agonist: activates the H. glycines DAF-12 receptor ligand-binding domain; HEK293 GAL4-hgDAF12 UAS-luciferase reporter, agonist luminescence; normalized to butyrate control; activation, % at 6.8 µM; hit rate 1.8% among 370,000;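 active means activation above a cutoff set at the mean of all screened compounds plus 3 SD, cut at about 10% in these data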;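 further: 0% = DMSO wells and 100% = sodium butyrate wells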
Wnt act: activators of Wnt/beta-catenin signaling; Wnt/beta-catenin reporter cell assay, activator, plate reader; hit rate 1.2% among 300,000; activation, % at 9.35 µM; in the data active means activation above about 30%, passing the limit was not always enough;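 further: 0% = neutral control wells and 100% = positive control wells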
* hit, by the source's call; / = no result given.

SMILES	DAX1 StAR inh	esBAF inh	ssDAF-12 act	hcDAF12 agonist	hgDAF12 agonist	Wnt act
O=Cc1ccc2ccc3cccnc3c2n1	1	8	0	3	1	2
COc1ccc(C2CC(c3ccccc3)=NN2C(=O)COC(=O)CNC(=O)c2ccccc2)cc1 (stereo not given)	0	34	-1	0	-3	-7
COc1cc(OC)cc(C(=O)Nc2ccc3c(c2)OCCO3)c1	1	42*	0	0	6	14
O=C1C(C=NCc2cccnc2)=C(O)c2ccccc21	3	/	0	5	12*	/
CCCOc1ccc2c3c(c(=O)oc2c1)CCCC3	-1	48*	-1	0	1	/
C[C@@H](NC(=O)[C@H]1[C@H](CO)[C@H]2Cn3c(ccc(-c4cccnc4)c3=O)[C@@H]1N2C)c1ccccc1	/	-4	/	/	/	/
CCCNC(=O)C[C@H]1CC[C@@H]2[C@H](COC[C@H](O)CN2C(=O)Nc2ccc3c(c2)OCO3)O1	/	40	/	/	/	/
Cc1cccc(C(=O)Nc2sc(C)c(-c3ccccc3)c2C#N)c1	1	49*	-1	1	7	/
Cc1ccc(-c2nc(C=Nc3ccccc3)c(O)o2)cc1	1	/	-1	1	7	3
Cc1noc(C)c1C(=O)Nc1sc(C)c(-c2ccccc2)c1C#N	0	-9	-1	2	1	/
CO[C@H]1CN(C)C(=O)c2cc(NC(C)=O)ccc2OC[C@H](C)N(Cc2ccccc2C(=O)O)C[C@@H]1C	/	-9	/	/	/	/
O=C(/C=C/c1cccs1)Nc1ccc(N2CCOCC2)c(S(=O)(=O)Nc2cc(Cl)ccc2Cl)c1	0	/	-1	5.7*	5	/
Cc1ccc2nc(NC(=O)CN3C(=O)NC4(CCCCC4)C3=O)sc2c1	1	12	-2	0	-2	-4
O=C(OCc1nc2ccc(Cl)cc2n1CCO)c1ccccc1	0	-1	0	2	9	/
C[C@@H]1CCCCO[C@@H](CN(C)S(=O)(=O)c2cn(C)cn2)[C@@H](C)CN([C@H](C)CO)C(=O)c2cc(NC(=O)CCCN(C)C)ccc2O1	/	-4	/	/	/	/
CC(=O)Nc1ccc(/C=N/NC(=O)c2cc(-c3ccco3)nc3ccccc23)cc1	-1	-4	0	1	0	6
COc1ccc(-c2csc(N(CC3CCCO3)C(=O)c3ccc(C)cc3)n2)cc1 (stereo not given)	0	-34	0	0	1	38*
O=C(O)C1(c2ccccc2)CCN(S(=O)(=O)c2ccccc2)CC1	0	-8	1.0*	0	0	-2
CC(=O)CC1(O)C(=O)N(Cc2ccccc2)c2ccccc21 (stereo not given)	1	-4	-1	0	0	43*
C[C@H]1CN([C@@H](C)CO)C(=O)Cc2cc(NC(=O)Nc3ccc4c(c3)OCO4)ccc2O[C@H]1CN(C)C(=O)Nc1ccccc1	/	2	/	/	/	/
COc1ccc(NC(=O)CCN2CCN(S(=O)(=O)c3ccc(C(C)C)cc3)CC2)cc1	-1	-3	1.2*	-3	-2	0
C[C@H](CO)N1C[C@H](C)[C@@H](CN(C)C(=O)CN2CCOCC2)Oc2ncc(/C=C/c3ccccc3)cc2C1=O	/	1	/	/	/	/
CC=Cc1ccc2n(c1=O)C[C@H]1[C@H](CO)[C@@H](C(=O)NCCC)N(CC3CCCC3)[C@@H]21 (mixture of isomers)	/	2	/	/	/	/
Cc1cc(SCC(=O)c2cc3ccccc3o2)nc2ccccc12	1	/	1.1*	5	4	/
Cc1cc(C)nc(Nc2ccc(C)c([N+](=O)[O-])c2)n1	0	49*	0	1	5	9
SMILES	DAX1 StAR inh	esBAF inh	ssDAF-12 act	hcDAF12 agonist	hgDAF12 agonist	Wnt act
Cc1ccc(NC(=O)Cc2ccc(-c3ccccc3)cc2)nc1	0	/	-2	3	2	1
Fc1ccc(-n2nnc(-c3cccnc3)n2)cc1	1	62*	-1	1	11*	32*
Cc1cccc(C)c1OCc1cc(C(=O)N2CC3C[C@@H]4CC2C[C@H](C3)C4)no1	2	82*	0	4	10	36*
CN(C(=O)c1ccco1)c1nnc(C23CC4CC(CC(C4)C2)C3)s1	3	67*	-1	1	5	23
O=C(Nc1ccc2c(c1)OCCO2)c1ccccn1	4.4*	-69	0	3	6	/
C/C(N)=C(/C#N)C(=O)CSc1nnc(Nc2c(C)cccc2C)s1	0	/	-1	-1	-1	0
